From PubChem BioAssay AID1159580 (chemical genetic matrix, 2015)
The whole screen tested about 5,500 compounds, of which about 2,000 (36%) were called active. Another 18% or so got no clear call; they are omitted. Rule as the data show it: active = normalized growth mostly below about 0.91 (no sharp cut-off); inconclusive = no clear call, values can overlap the other calls; inactive = mostly above about 0.92. The list shows a part of the results.

Assay: chemical genetic growth profiling, strain panel (AID 1159580);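 also: tested at 20 µM; growth read once vehicle control cultures reached saturation at 30 °C; 1 = growth at the plate median or of vehicle wells; lower values mean less growth of the strain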
Conditions: growth OD

Measured: normalized growth

Cc1ccsc1/C=C/C1=NCCCN1C
inactive: S. cerevisiae deletion strains, locus YJR075W, strain HOC1, hits give low values 0.991 | S. cerevisiae deletion strains, locus YKL009W, strain mrt4, hits give low values 0.982 | S. cerevisiae deletion strains, locus YKL068W, hits give low values 0.967 | S. cerevisiae deletion strains, locus YKL085W, strain MDH1 (second series), hits give low values 0.979 | S. cerevisiae deletion strains, locus YKL085W, strain MDH1, hits give low values 0.979 | S. cerevisiae deletion strains, locus YKL160W, strain elf1, hits give low values 0.999 | S. cerevisiae deletion strains, locus YKL190W, strain CNB1, hits give low values 1.02 | S. cerevisiae deletion strains, locus YKR001C, strain vps1, hits give low values 0.944 | S. cerevisiae deletion strains, locus YKR026C, strain gcn3, hits give low values 0.994 | S. cerevisiae deletion strains, locus YKR091W, strain srl3, hits give low values 0.994 | S. cerevisiae deletion strains, locus YLL001W, strain dnm1, hits give low values 0.979 | S. cerevisiae deletion strains, locus YLL026W, hits give low values 0.99 | S. cerevisiae deletion strains, locus YLL041C, strain sdh2, hits give low values 0.988 | S. cerevisiae deletion strains, locus YLR027C, strain aat2, hits give low values 0.998 | S. cerevisiae deletion strains, locus YLR039C, strain RIC1, hits give low values 0.947 | S. cerevisiae deletion strains, locus YLR058C, strain SHM2, hits give low values 1.01 | S. cerevisiae deletion strains, locus YLR102C, strain apc9, hits give low values 0.984 | S. cerevisiae deletion strains, locus YLR113W, strain HOG1, hits give low values 0.963 | S. cerevisiae deletion strains, locus YLR221C, strain rsa3, hits give low values 0.983 | S. cerevisiae deletion strains, locus YLR258W, strain gsy2, hits give low values 0.988 | S. cerevisiae deletion strains, locus YLR262C, strain YPT6 (second series), hits give low values 0.97 | S. cerevisiae deletion strains, locus YLR262C, strain YPT6, hits give low values 0.946 | S. cerevisiae deletion strains, locus YLR268W, strain sec22, hits give low values 0.93 | S. cerevisiae deletion strains, locus YLR320W, strain mms22, hits give low values 0.991 | S. cerevisiae deletion strains, locus YLR330W, strain CHS5, hits give low values 1 | S. cerevisiae deletion strains, locus YLR342W, strain FKS1 (second series), hits give low values 1.08 | S. cerevisiae deletion strains, locus YLR342W, strain FKS1, hits give low values 1 | S. cerevisiae deletion strains, locus YLR357W, strain rsc2, hits give low values 0.967 | S. cerevisiae deletion strains, locus YLR370C, strain arc18, hits give low values 0.977 | S. cerevisiae deletion strains, locus YLR371W, strain rom2, hits give low values 0.973 | S. cerevisiae deletion strains, locus YLR384C, strain iki3, hits give low values 0.99 | S. cerevisiae deletion strains, locus YLR418C, strain cdc73, hits give low values 0.956 | S. cerevisiae deletion strains, locus YML016C, strain PPZ1, hits give low values 1.01 | S. cerevisiae deletion strains, locus YML032C, strain rad52, hits give low values 0.958 | S. cerevisiae deletion strains, locus YML120C, strain ndi1, hits give low values 0.991 | S. cerevisiae deletion strains, locus YML124C, strain tub3, hits give low values 0.991 | S. cerevisiae deletion strains, locus YMR058W, strain fet3, hits give low values 0.987 | S. cerevisiae deletion strains, locus YMR078C, strain ctf18, hits give low values 0.975 | S. cerevisiae deletion strains, locus YMR125W, strain sto1, hits give low values 0.994 | S. cerevisiae deletion strains, locus YMR129W, hits give low values 0.99 | S. cerevisiae deletion strains, locus YMR205C, strain PFK2, hits give low values 0.987 | S. cerevisiae deletion strains, locus YMR223W, strain ubp8, hits give low values 1.02 | S. cerevisiae deletion strains, locus YMR231W, strain pep5, hits give low values 0.987 | S. cerevisiae deletion strains, locus YMR263W, strain SAP30, hits give low values 0.994 | S. cerevisiae deletion strains, locus YMR307W, strain GAS1, hits give low values 1.07 | S. cerevisiae deletion strains, locus YNL067W, strain RPL9B, hits give low values 0.98 | S. cerevisiae deletion strains, locus YNL071W, strain lat1, hits give low values 0.988 | S. cerevisiae deletion strains, locus YNL128W, strain TEP1, hits give low values 1 | S. cerevisiae deletion strains, locus YNL153C, strain GIM3, hits give low values 1 | S. cerevisiae deletion strains, locus YNL183C, strain NPR1, hits give low values 0.952 | S. cerevisiae deletion strains, locus YNL209W, strain ssb2, hits give low values 0.984 | S. cerevisiae deletion strains, locus YNL233W, strain BNI4, hits give low values 1.01 | S. cerevisiae deletion strains, locus YNL248C, strain rpa49, hits give low values 0.997 | S. cerevisiae deletion strains, locus YNL250W, strain rad50, hits give low values 0.997 | S. cerevisiae deletion strains, locus YNL271C, strain bni1, hits give low values 0.976 | S. cerevisiae deletion strains, locus YNL298W, strain CLA4, hits give low values 0.974 | S. cerevisiae deletion strains, locus YNL307C, strain MCK1, hits give low values 0.976 | S. cerevisiae deletion strains, locus YNL322C, strain KRE1 (second series), hits give low values 0.987 | S. cerevisiae deletion strains, locus YNL322C, strain KRE1, hits give low values 1 | S. cerevisiae deletion strains, locus YNR049C, strain mso1, hits give low values 0.987 | S. cerevisiae deletion strains, locus YNR052C, strain pop2, hits give low values 0.976 | S. cerevisiae deletion strains, locus YOL006C, strain TOP1, hits give low values 0.921 | S. cerevisiae deletion strains, locus YOL012C, strain htz1 1.13 | S. cerevisiae deletion strains, locus YOL147C, strain pex11, hits give low values 0.992 | S. cerevisiae deletion strains, locus YOR001W, strain rrp6, hits give low values 1.01 | S. cerevisiae deletion strains, locus YOR061W, strain CKA2, hits give low values 1.01 | S. cerevisiae deletion strains, locus YOR069W, strain VPS5, hits give low values 1.01 | S. cerevisiae deletion strains, locus YOR070C, strain gyp1, hits give low values 0.983 | S. cerevisiae deletion strains, locus YOR080W, strain dia2, hits give low values 0.989 | S. cerevisiae deletion strains, locus YOR083W, strain WHI5, hits give low values 0.998 | S. cerevisiae deletion strains, locus YOR106W, strain vam3, hits give low values 0.994 | S. cerevisiae deletion strains, locus YOR136W, strain idh2, hits give low values 0.972 | S. cerevisiae deletion strains, locus YOR144C, strain elg1, hits give low values 0.977 | S. cerevisiae deletion strains, locus YOR184W, strain ser1, hits give low values 0.94 | S. cerevisiae deletion strains, locus YOR231W, strain MKK1, hits give low values 0.979 | S. cerevisiae deletion strains, locus YOR265W, strain rbl2, hits give low values 1.01 | S. cerevisiae deletion strains, locus YOR270C, strain vph1, hits give low values 1.01 | S. cerevisiae deletion strains, locus YOR290C, strain snf2, hits give low values 1 | S. cerevisiae deletion strains, locus YOR316C, strain cot1, hits give low values 0.956 | S. cerevisiae deletion strains, locus YPL051W, strain arl3, hits give low values 0.993 | S. cerevisiae deletion strains, locus YPL055C, strain LGE1, hits give low values 0.954 | S. cerevisiae deletion strains, locus YPL078C, strain atp4, hits give low values 0.992 | S. cerevisiae deletion strains, locus YPL106C, strain sse1, hits give low values 0.996 | S. cerevisiae deletion strains, locus YPL240C, strain hsp82, hits give low values 0.988 | S. cerevisiae deletion strains, locus YPL241C, strain CIN2, hits give low values 1.01 | S. cerevisiae deletion strains, locus YPL256C, strain CLN2, hits give low values 0.939 | S. cerevisiae deletion strains, locus YPR119W, strain clb2, hits give low values 0.981 | S. cerevisiae deletion strains, locus YPR141C, strain kar3, hits give low values 0.979 | S. cerevisiae deletion strains, locus YPR163C, strain tif3, hits give low values 0.983 | S. cerevisiae deletion strains, locus YPR167C, strain met16, hits give low values 0.97 | S. cerevisiae deletion strains, strain wtn01, hits give low values 0.949 | S. cerevisiae strains, strain wild type, hits give low values 1.01
